Reference: PubChem BioAssay (NCATS)
Records with an inconclusive call do not appear. Entries that show only a call come without a potency. Calls of active or inactive are those of the source. The call rests on the fitted dose curve; in most records, active means well fitted inhibition curve with a large enough effect; inconclusive means small, poorly fitted or top-dose-only effect; inactive means flat fitted curve, though single readings scatter.

What follows are compounds tested on CP215 (assay: qHTS profiling for inhibitors of Plasmodium falciparum proliferation (AID 504749; further: nearly all actives have a fitted effect of over 60% in size)). Details: P. falciparum in erythrocytes, SYBR Green DNA, 72 h; series mostly up to 28.7 µM.
Summary of the method: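 Readout was DNA-dye fluorescence from lysed cultures, ex 485/em 535 nm. Parasitized red cells had grown 72 h with compound; data scaled between 0.29 uM artemisinin and DMSO wells and corrected using vehicle-only plates.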
Potency means the concentration at half of the fitted maximal effect.

Row | Structure (SMILES) | Potency
1 | CCCCCCCCCCCCCCCC(=O)OC[C@H](O)[C@H]1OC[C@@H](O)[C@@H]1O | inactive
2 | CCCCC(=O)OCC(=O)[C@]1(O)Cc2c(O)c3c(c(O)c2[C@H](OC2CC(NC(=O)C(F)(F)F)C(O)C(C)O2)C1)C(=O)c1c(OC)cccc1C3=O (some centres not stated) | 4780 nM (active)
3 | C[C@H]1OC(OC2C(O)[C@@H](O)C(OC3C(O)[C@@H](O)C(O)O[C@@H]3CO)O[C@@H]2CO)[C@H](O)C(O)C1N[C@H]1C=C(CO)[C@@H](O)[C@H](O)C1O (some centres not stated) | inactive
4 | CCN(CC)CC(=O)Nc1c(C)cc(C)cc1C | inactive
5 | CC(=O)N[C@H]1[C@H](O[C@@H]2c3ccc(c(Cl)c3)Oc3cc4cc(c3O[C@@H]3O[C@H](CO)[C@@H](O)[C@H](O)C3C)Oc3ccc(cc3Cl)C[C@H]3NC(=O)[C@@H](N)c5ccc(O)c(c5)Oc5cc(O)cc(c5)[C@H](NC3=O)C(=O)N[C@H]4C(=O)N[C@H]3C(=O)N[C@@H]2C(=O)N[C@@H](C(=O)O)c2cc(O)cc(O[C@H]4O[C@H](CO)[C@@H](O)C(O)[C@@H]4O)c2-c2cc3ccc2O)O[C@H](CO)[C@@H](O)[C@@H]1O (some centres not stated) | inactive
6 | NC(=O)c1ncn(C2OC(CO)C(O)C2O)c1N (configuration not stated) | inactive
7 | C[C@H]1[C@@H](OC(=O)CCC(=O)O)OC2OC3(C)CC[C@H]4[C@H](C)CC[C@@H]1[C@@]24OO3 (some centres not stated) | 5.4 nM (active)
8 | CC1(Cn2ccnn2)[C@H](C(=O)O)N2C(=O)C[C@H]2S1(=O)=O (some centres not stated) | inactive
9 | CN(C)CC/C=C1\c2ccccc2COc2ccc(CC(=O)O)cc21 | inactive
10 | CCCC(=O)O[C@]1(C(=O)COC(C)=O)CC[C@H]2C3C[C@H](F)C4=CC(=O)C=CC4(C)[C@@]3(F)[C@@H](O)CC21C (some centres not stated) | inactive
11 | OCCN1CC(O)C(O)C(O)C1CO (configuration not stated) | inactive
12 | COc1cc2c(cc1O)CCN[C@@]21CS[C@H]2c3c(OC(C)=O)c(C)c4c(c3C(COC1=O)N1C2C2c3c(cc(C)c(OC)c3O)CC([C@@H]1O)N2C)OCO4 (some centres not stated) | 0.5 nM (active)
13 | CC(CCC(=O)O)C1CCC2C3C(=O)C[C@@H]4CC(=O)CC[C@@]4(C)C3CC(=O)[C@]12C (some centres not stated) | inactive
14 | C[n+]1c2cc(N)ccc2cc2ccc(N)cc21 | 1070 nM (active)
15 | O=C(OC[C@@H]1O[C@@](O)(COC(=O)c2cccnc2)[C@H](OC(=O)c2cccnc2)[C@H]1OC(=O)c1cccnc1)c1cccnc1 | inactive
16 | O=[N+]([O-])O[C@H]1CO[C@H]2[C@@H]1OC[C@H]2O | inactive
17 | COc1cccc(OC)c1C(=O)NC1C(=O)N2C1SC(C)(C)C2C(=O)O (configuration not stated) | inactive
18 | NC[C@@H]1O[C@H](OC2[C@@H](CO)O[C@@H](OC3[C@H](O)[C@H](N)C[C@H](N)[C@H]3OC3O[C@H](CO)[C@@H](O)[C@H](O)[C@@H]3N)[C@H]2O)C(N)[C@H](O)[C@@H]1O (some centres not stated) | inactive
19 | Cc1ccc(S(=O)(=O)NC(=O)NC(C)Cc2ccccc2)cc1 (configuration not stated) | inactive
20 | OCCOC[C@H]1O[C@H](OCCO)[C@H](OCCO)[C@@H](OCCO)[C@@H]1OCCO (tested in a mixture with another compound) | inactive
21 | C[S+](C)CC[C@H](N)C(=O)O | inactive
22 | CC[C@@H]1/C=C(\C)C[C@H](C)C[C@H](OC)[C@H]2O[C@@](O)(C(=O)C(=O)N3CCCC[C@H]3C(=O)O[C@H](/C(C)=C/[C@@H]3CC[C@H](Cl)[C@H](OC)C3)[C@H](C)[C@@H](O)CC1=O)[C@H](C)C[C@@H]2OC | inactive
23 | NC(=O)C1CC2(NC(=O)NC2=O)c2cc(F)ccc2O1 (configuration not stated) | inactive
24 | CN1[C@@H]2CC[C@@H]1CC(OC(=O)[C@H](CO)c1ccccc1)C2 (some centres not stated) | inactive
25 | CC[C@@]1(O)C[C@H](O[C@H]2C[C@@H](N(C)C)[C@@H](O[C@H]3C[C@@H](O)[C@@H](O[C@H]4CCC(=O)[C@@H](C)O4)[C@@H](C)O3)[C@@H](C)O2)c2c(cc3c(c2O)C(=O)c2c(O)cccc2C3=O)[C@H]1C(=O)OC | 849 nM (active)
26 | CCCCCCCCCCCC(=O)OCC(O)C1OCC(O)C1O (configuration not stated) | inactive
27 | C/C1=C2/[N-]C(C(CC(N)=O)[C@@]2(C)CCC(=O)NCC(C)OP(=O)([O-])O[C@H]2[C@@H](O)[C@@H](n3cnc4cc(C)c(C)cc43)O[C@@H]2CO)[C@]2(C)N=C(/C(C)=C3N=C(/C=C4N=C1C(CCC(N)=O)C\4(C)C)[C@@H](CCC(N)=O)[C@]\3(C)CC(N)=O)[C@@H](CCC(N)=O)[C@]2(C)CC(N)=O.CC(=O)O.[Co] (some centres not stated) | inactive
